The source made the active and inactive calls. Unless noted, calls come from the whole dose curve; as a rule, active = well fitted curve in the direction sought with a large enough effect in the repeat runs; inconclusive = weak or mixed curves; inactive = no such curve, though single readings can be large; an effect the other way counts as inactive or inconclusive.
Legend:
[1] = qHTS assay for small molecule agonists of the p53 signaling pathway - cell viability (AID 651633; calls by dose curve; note: nearly all actives have a fitted effect of over 30% in size; note: potency is the fitted concentration of half-maximal effect)
Procedure, shortened: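 Viability counter-read: CellTiter-Glo luminescence (30 min, room temperature) in the same p53RE-bla plates. These plates had been exposed to compounds for 16 h at 37 C.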

[2] = qHTS assay for small molecule disruptors of the mitochondrial membrane potential - cell viability (AID 720634; calls by dose curve;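 note: human HepG2 liver cancer cells; series mostly up to about 83 µM; nearly all actives have a fitted effect of over 20% in size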)
Procedure, shortened: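 HepG2, 1 hr compound, 37 C. ATP luminescence via CellTiter-Glo, 30 min RT, same well as m-MPI.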

[3] = qHTS assay for small molecule disruptors of the mitochondrial membrane potential (AID 720635); note: potency is the fitted concentration of half-maximal effect
Procedure, shortened: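 Mitochondrial membrane potential tracked with Mito-MPS dye, red aggregates (ex 540/em 590 nm) against green monomers (ex 490/em 535 nm). Compound treatment 1 hr at 37C, dye 30 min in HepG2.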

[4] = qHTS assay to test for compound auto fluorescence at 460 nm (blue) in HEK293 cells (AID 720678)
Procedure, shortened: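 Blue-channel (Ex/Em 405/460 nm) intensity measured in HEK293 cultures after overnight compound exposure at 37C; signal expressed relative to triamterene. Cells plated 2,000 per well in 10% dialyzed FBS medium and allowed 4-5 hr to attach.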

[5] = qHTS assay to test for compound auto fluorescence at 535 nm (green) in HEK293 cells (AID 720680)
[6] = biological target: Glucocorticoid receptor (Homo sapiens) (UniProt P04150); test: qHTS assay to identify small molecule agonists of the glucocorticoid receptor (GR) signaling pathway (AID 720691; active = well fitted activation curve with a large enough effect in the signal ratio in the repeat runs, not every such curve was filed as active; inconclusive = weak or mixed curves, or effect the other way; inactive = no such curve, though single readings can be large or run the other way; the % refers to the signal ratio)
Procedure, shortened: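 qHTS in GR-bla HeLa cells: 4 h settling at 37 C/5% CO2, 18 h compound incubation at 37 C, 2 h LiveBLAzer B/G FRET substrate at room temperature, fluorescence intensity measured.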

[7] = biological target: Glucocorticoid receptor (Homo sapiens) (UniProt P04150); test: qHTS assay to identify small molecule antagonists of the glucocorticoid receptor (GR) signaling pathway (AID 720692; active = well fitted inhibition curve with a large enough effect in the signal ratio in the repeat runs, not every such curve was filed as active; inconclusive = weak or mixed curves, or effect the other way; inactive = no such curve, though single readings can be large or run the other way; the % refers to the signal ratio; note: potency is the fitted concentration of half-maximal effect)
Procedure, shortened: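 Inhibition of glucocorticoid signalling is measured in HeLa cells with a GRE-controlled beta-lactamase reporter; cells are co-treated with compound and 5 nM dexamethasone (final) for 18 h before FRET substrate readout.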

[8] = qHTS assay to identify small molecule antagonists of the glucocorticoid receptor (GR) signaling pathway - cell viability counter screen (AID 720693); note: nearly all actives have a fitted effect of over 55% in size
[9] = qHTS assay for identifying genotoxic compounds that show differential cytotoxicity against isogenic chicken DT40 cell lines with known DNA damage response pathways - Rad54/Ku70 mutant cell line (AID 743015); note: nearly all actives have a fitted effect of over 60% in size; note: potency is the fitted concentration of half-maximal effect
[10] = qHTS assay to identify small molecule antagonists of the androgen receptor (AR) signaling pathway - cell viability counter screen (AID 743033; note: nearly all actives have a fitted effect of over 45% in size; note: potency is the fitted concentration of half-maximal effect)
[11] = qHTS assay to identify small molecule antagonists of the thyroid receptor (TR) signaling pathway - cell viability counter screen (AID 743064); note: nearly all actives have a fitted effect of over 50% in size; note: potency is the fitted concentration of half-maximal effect
Procedure, shortened: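 Compounds were tested on GH3.TRE-Luc cells in the presence of T3 at 1 nM final. Following 23.5 h at 37 °C, cell viability was quantified by CellTiter-Fluor.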

[12] = qHTS assay to identify small molecule antagonists of the thyroid receptor (TR) signaling pathway (AID 743065); note: nearly all actives have a fitted effect of over 55% in size; note: potency is the fitted concentration of half-maximal effect
Procedure, shortened: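 Antagonism measured as loss of luciferase signal in GH3 cells stably carrying a TRE-luciferase reporter, co-treated with compound and T3 (1 nM final) for 23.5 h at 37 C. Viability was read in the same well by CellTiter-Fluor.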

[13] = test system: thyroid hormone receptor (rat, GH3 cells); test: qHTS assay to identify small molecule agonists of the thyroid receptor (TR) signaling pathway (AID 743066; calls by dose curve)
[14] = biological target: Estrogen receptor (Homo sapiens) (UniProt P03372); test: qHTS assay to identify small molecule antagonists of the estrogen receptor alpha (ER-alpha) signaling pathway (AID 743069; active = well fitted curve in the direction sought with a large enough effect in the signal ratio in the repeat runs, not every such curve was filed as active; inconclusive = weak or mixed curves, or effect the other way; inactive = no such curve, though single readings can be large or run the other way; the % refers to the signal ratio)
Procedure, shortened: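 ER-alpha-UAS-bla GripTite HEK293 line; 2% charcoal-stripped FBS overnight; plated, 4 hr 37C/5% CO2; cpd in DMSO + 17beta-estradiol, 18 hr 37C; LiveBLAzer B/G FRET substrate 2 hr RT; fluorescence intensity.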

[15] = biological target: Estrogen receptor (Homo sapiens) (UniProt P03372); test: qHTS assay to identify small molecule agonists of the estrogen receptor alpha (ER-alpha) signaling pathway (AID 743075; calls by dose curve;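 note: HEK293 GripTite cells with ER-alpha and UAS-driven beta-lactamase reporter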; note: potency is the fitted concentration of half-maximal effect)
[16] = biological target: Estrogen receptor (Homo sapiens) (UniProt P03372); test: qHTS assay to identify small molecule agonists of the estrogen receptor alpha (ER-alpha) signaling pathway using the BG1 cell line (AID 743079); note: nearly all actives have a fitted effect of over 20% in size; note: potency is the fitted concentration of half-maximal effect
[17] = qHTS assay to identify small molecule antagonists of the estrogen receptor alpha (ER-alpha) signaling pathway using the BG1 cell line (AID 743080; calls by dose curve;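 note: BG1 cells stimulated with 17beta-estradiol alongside compound; series mostly up to about 70 µM; nearly all actives have a fitted effect of over 25% in size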)
Procedure, shortened: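 Luciferase inhibition measured with ONE-Glo after 30 min at RT in BG1Luc4E2 cells given test compounds and 17beta-estradiol for 21.5 h at 37 C; CellTiter-Fluor viability read in the same wells beforehand.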

[18] = biological target: Nuclear receptor subfamily 1 group I member 2 (Homo sapiens) (UniProt O75469); test: Human pregnane X receptor (PXR) activation by small molecules, qHTS assay (AID 1346985); note: nearly all actives have a fitted effect of over 40% in size
Procedure, shortened: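 DPX-2 cells (HepG2 co-transfected with a PXR response element and a CYP3A4-promoter luciferase construct) were seeded at 2,000 per well, rested 5 hr at 37C, then exposed to DMSO-dissolved compounds for 24 hr. Activation was read as luciferase luminescence.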

[19] = qHTS assay to test for compound auto fluorescence at 590 nm (red) in HEK293 cell free culture (AID 720683)
Procedure, shortened: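 Red-channel autofluorescence of compounds in culture medium (DMEM, 10% FBS), no cells, measured at 540/590 nm. Rose Bengal sodium is the reference fluorophore for equivalence.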

[20] = qHTS assay to identify small molecule antagonists of the androgen receptor (AR) signaling pathway using the MDA cell line - cell viability counter screen (AID 743041; note: nearly all actives have a fitted effect of over 45% in size)
Procedure, shortened: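 Cells were plated at 3,000 per well and left 5 h. Compounds in DMSO were then pinned in, followed by R1881. After 16 h at 37C, CellTiter-Fluor fluorescence gave viability.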

Measured: Potency

Chain of Estrogen receptor (Homo sapiens) (P03372 whole entry, looked up): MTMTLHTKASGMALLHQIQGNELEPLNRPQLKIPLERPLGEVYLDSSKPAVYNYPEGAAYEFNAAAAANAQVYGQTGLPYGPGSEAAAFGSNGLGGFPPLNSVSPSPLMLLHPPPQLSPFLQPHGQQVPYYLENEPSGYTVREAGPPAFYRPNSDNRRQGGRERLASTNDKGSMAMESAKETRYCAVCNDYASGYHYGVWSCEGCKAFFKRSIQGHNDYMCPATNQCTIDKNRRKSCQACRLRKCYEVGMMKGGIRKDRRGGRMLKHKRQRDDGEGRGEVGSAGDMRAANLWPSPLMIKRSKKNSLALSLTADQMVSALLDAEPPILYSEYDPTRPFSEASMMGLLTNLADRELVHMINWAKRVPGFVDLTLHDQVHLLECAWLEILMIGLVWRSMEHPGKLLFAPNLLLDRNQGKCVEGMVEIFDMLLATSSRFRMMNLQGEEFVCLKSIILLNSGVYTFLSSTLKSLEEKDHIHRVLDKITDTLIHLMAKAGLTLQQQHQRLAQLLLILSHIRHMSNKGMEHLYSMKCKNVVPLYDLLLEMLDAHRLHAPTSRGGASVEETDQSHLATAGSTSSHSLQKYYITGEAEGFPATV
Chain of Glucocorticoid receptor (Homo sapiens) (P04150 whole entry, looked up): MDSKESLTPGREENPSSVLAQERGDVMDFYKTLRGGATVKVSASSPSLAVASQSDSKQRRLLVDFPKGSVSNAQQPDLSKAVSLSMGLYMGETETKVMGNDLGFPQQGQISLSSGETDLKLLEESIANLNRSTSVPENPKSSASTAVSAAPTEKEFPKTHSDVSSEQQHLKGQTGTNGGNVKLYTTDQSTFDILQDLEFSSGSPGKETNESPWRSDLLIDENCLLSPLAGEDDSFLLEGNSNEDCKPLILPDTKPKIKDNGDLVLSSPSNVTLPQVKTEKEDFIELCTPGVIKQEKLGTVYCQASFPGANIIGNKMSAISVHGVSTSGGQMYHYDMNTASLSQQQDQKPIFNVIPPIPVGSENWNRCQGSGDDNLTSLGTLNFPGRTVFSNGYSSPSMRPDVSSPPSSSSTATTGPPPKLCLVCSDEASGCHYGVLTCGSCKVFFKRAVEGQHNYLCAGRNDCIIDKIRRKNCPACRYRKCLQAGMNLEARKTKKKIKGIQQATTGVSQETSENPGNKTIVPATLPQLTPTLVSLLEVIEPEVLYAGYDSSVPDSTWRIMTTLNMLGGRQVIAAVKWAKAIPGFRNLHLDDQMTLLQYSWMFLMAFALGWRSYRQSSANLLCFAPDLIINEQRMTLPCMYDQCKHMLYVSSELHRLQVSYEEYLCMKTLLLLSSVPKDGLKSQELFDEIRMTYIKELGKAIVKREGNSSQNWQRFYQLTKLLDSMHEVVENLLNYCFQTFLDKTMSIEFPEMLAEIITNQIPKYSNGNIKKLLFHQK

S=C(S)N1CCNCC1
not listed: [19] | [20]
inactive: all other assays above

O=c1[nH]cc(N(CCCl)CCCl)c(=O)[nH]1
not listed: [1] | [2] | [3] | [7]
inactive: all other assays above

C=CC[C@]1(O)CC[C@H]2[C@@H]3CCC4=CCCC[C@@H]4[C@H]3CC[C@@]21C
active: [3] 9.44 µM | [7] 7.56 µM | [15] 0.952 µM [inconclusive] | [16] 0.376 µM
not listed: [11] | [12] | [13] | [14] | [17] | [18]
inactive: all other assays above

C[C@]12CCC(=O)C=C1C=C[C@@H]1[C@@H]2CC[C@@]2(C)[C@H]1CC[C@@]2(O)CCC(=O)O
active: [7] 9.1 µM
not listed: [1] | [9] | [14] | [15] | [16] | [17] | [20]
inactive: all other assays above

CC(C)CCC(=O)O[C@H]1CC[C@H]2[C@@H]3CCC4=CC(=O)CC[C@]4(C)[C@H]3CC[C@]12C
active: [7] 6.01 µM | [11] 33.5 µM | [12] 29.8 µM | [15] 4.77 µM [inconclusive] | [16] 0.0668 µM
not listed: [1] | [3] | [8] | [14] | [19]
inactive: all other assays above

O=C(CCl)c1ccc(Oc2ccc(C(=O)CCl)cc2)cc1
not listed: [4] | [5] | [6] | [7] | [8] | [9] | [16]
inactive: all other assays above

CC(=O)O[C@H]1C[C@H](O[C@H]2[C@@H](O)C[C@H](O[C@H]3[C@@H](O)C[C@H](OC4CC[C@@]5(C)[C@H](CC[C@@H]6[C@@H]5CC[C@]5(C)[C@@H](C7=CC(=O)OC7)CC[C@]65O)C4)O[C@@H]3C)O[C@@H]2C)O[C@H](C)[C@H]1O[C@@H]1O[C@H](CO)[C@@H](O)[C@H](O)[C@H]1O (some centres undefined)
active: [1] 0.0473 µM | [3] 0.393 µM | [9] 0.596 µM | [10] 0.107 µM
not listed: [7] | [8] | [14] | [16] | [17] | [20]
inactive: all other assays above

N#CC1(N2CCCCC2)CCCCC1
not listed: [4] | [19]
inactive: all other assays above

C[N+]1(C)[C@@H]2CC[C@H]1CC(OC(=O)c1c[nH]c3ccccc13)C2 (some centres undefined)
not listed: [7]
inactive: all other assays above

NC1=NC(=O)N2CC12 (centres undefined)
not listed: [6] | [7] | [10]
inactive: all other assays above

C[N+]1([O-])[C@@H]2CC(OC(=O)[C@H](CO)c3ccccc3)C[C@H]1[C@@H]1O[C@@H]12 (some centres undefined)
not listed: [1] | [2]
inactive: all other assays above

CCCCCCC(=O)O[C@H]1CC[C@H]2[C@@H]3CC[C@H]4CC(=O)C=C(C)[C@]4(C)[C@H]3CC[C@]12C
active: [15] 6.74 µM [inconclusive] | [16] 2.11 µM
not listed: [1] | [2] | [3] | [7] | [10] | [14] | [20]
inactive: all other assays above

CCCC(C)C1(CC)C(=O)NC(=O)NC1=O (centres undefined)
not listed: [1] | [3] | [6] | [7] | [20]
inactive: all other assays above

C=CCN1CC[C@]23c4c5ccc(O)c4O[C@H]2[C@@H](O)C=C[C@H]3[C@H]1C5
inactive: [1] | [3] | [4] | [5] | [19] | [8] | [9] | [11] | [12] | [13] | [18]

OC[C@@H](O)[C@H]1O[C@@H]2O[C@@H](C(Cl)(Cl)Cl)O[C@@H]2[C@H]1O
not listed: [1] | [8]
inactive: all other assays above

CCCCCCCCCC(=O)O[C@H]1CC[C@H]2[C@@H]3CCC4=CC(=O)CC[C@]4(C)[C@H]3CC[C@]12C
active: [15] 10.7 µM [inconclusive] | [16] 0.335 µM
not listed: [7] | [11] | [19]
inactive: all other assays above

O=C(CS(=O)C(c1ccccc1)c1ccccc1)NO (centres undefined)
not listed: [7] | [10]
inactive: all other assays above

CC(C)C[C@H](CN)CC(=O)O
active: [16] 13.3 µM
not listed: [1] | [8] | [10] | [12] | [13]
inactive: all other assays above

CCON=O
not listed: [8] | [16]
inactive: all other assays above

COc1ccc2c(c1)C13CCCC[C@@H]1C(C2)N(C)CC3 (some centres undefined)
not listed: [1] | [12]
inactive: all other assays above

CCCC(=O)OC(C(Cl)(Cl)Cl)P(=O)(OC)OC (centres undefined)
active: [16] 26.6 µM
not listed: [2] | [3] | [5] | [7] | [17]
inactive: all other assays above

CNC(C)CC1CCCCC1 (centres undefined)
not listed: [3] | [9] | [10] | [18]
inactive: all other assays above

— PubChem BioAssay (Tox21)
